# Results published in PubChem BioAssay (NCI).
# Compounds without any hit were thinned out: in the full panel of roughly 79,000, 15% have a hit. Values without a mark were called inactive. Activity calls are given as the source filed them. Rule as the data show it: active = growth inhibition above about 70%; inactive = the rest.
# Key:
# [1] = NCI Yeast Anticancer Drug Screen. Data for the rad52 strain (AID 147);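 also: 0% = growth of vehicle-treated control cultures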; conditions: S. cerevisiae rad52 mutant growth inhibition, hits give high values
# Method in brief: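 Growth of repair-deficient yeast cells was compared between compound-treated and vehicle-treated cultures to give percent inhibition.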
# [2] = NCI Yeast Anticancer Drug Screen. Data for the wt1 strain (AID 149);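 also: 0% = growth of vehicle-treated wt1 cultures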; conditions: S. cerevisiae wt1 strain (SPY 50644) growth inhibition, hits give high values
# Method in brief: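 wt1 strain grown with compound or vehicle; inhibition taken from the growth difference.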
# [3] = NCI Yeast Anticancer Drug Screen. Data for the rad50EPP+ strain (AID 151);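 also: 0% = growth of vehicle-treated control cultures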; conditions: S. cerevisiae rad50 mutant strain, hits give high values
# Method in brief: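 Measured: growth inhibition of rad50EPP+ yeast. Reference: vehicle-treated controls. Screen uses strains with defined genetic alterations in DNA damage repair or cell cycle control.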
# [4] = NCI Yeast Anticancer Drug Screen. Data for the mgt1 strain (AID 153); conditions: S. cerevisiae mgt1 mutant growth inhibition, hits give high values
# Method in brief: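 Compounds were applied to mgt1 mutant yeast, and growth was then compared against vehicle-treated control cultures to give percent inhibition.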
# [5] = NCI Yeast Anticancer Drug Screen. Data for the rad50 strain (AID 155);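 also: 0% = growth of vehicle-only cultures of the same strain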; conditions: S. cerevisiae rad50 strain growth inhibition, hits give high values
# Method in brief: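 DNA repair mutant yeast, compound exposure, growth read-out; inhibition is taken relative to vehicle.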
# [6] = NCI Yeast Anticancer Drug Screen. Data for the mec2-1 strain (AID 157); conditions: S. cerevisiae mec2-1 strain, hits give high values
# Method in brief: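 Compounds were applied to mec2-1 yeast cells. Their growth was then compared with that of vehicle-treated cultures to give growth inhibition.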
# [7] = NCI Yeast Anticancer Drug Screen. Data for the sgs1 mgt1 strain (AID 161);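 also: 0% = growth of cultures given vehicle only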; conditions: S. cerevisiae sgs1 mgt1 strain, hits give high values
# Method in brief: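 Percent growth inhibition was derived by comparing compound-exposed mutant yeast with vehicle-exposed cultures. The strain carries alterations in DNA damage repair.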
# [8] = NCI Yeast Anticancer Drug Screen. Data for the CLN2oe strain (AID 163);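 also: 0% = growth of vehicle-only control cultures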; conditions: S. cerevisiae CLN2oe strain, hits give high values
# Method in brief: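 Cells of an engineered yeast line with disturbed cell-cycle regulation are treated with compound. Inhibition of growth is then calculated relative to the vehicle-treated reference.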
# [9] = NCI Yeast Anticancer Drug Screen. Data for the cln2 rad14 strain (AID 165);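 also: 0% = growth equal to vehicle treated cultures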; conditions: S. cerevisiae cln2 rad14 strain, hits give high values
# Method in brief: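 Strain: cln2 rad14 yeast, altered in cell cycle control and DNA damage repair. Read-out: growth inhibition vs vehicle.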
# [10] = NCI Yeast Anticancer Drug Screen. Data for the bub3 strain (AID 167); conditions: S. cerevisiae bub3 mutant strain, hits give high values
# Method in brief: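 In this screen, a yeast mutant lacking normal mitotic checkpoint function is challenged with compound. Relative growth versus vehicle gives the inhibition value.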
# [11] = NCI Yeast Anticancer Drug Screen. Data for the wt2 strain (AID 169);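 also: 0% = growth of vehicle-treated yeast cultures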; conditions: S. cerevisiae wt2 strain growth inhibition, hits give high values
# Method in brief: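 Growth of compound-treated yeast is measured and expressed as inhibition relative to vehicle-only controls.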
# [12] = NCI Yeast Anticancer Drug Screen. Data for the mlh1 strain (AID 171);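 also: 0% = growth of vehicle-treated control cultures of the same strain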; conditions: S. cerevisiae mlh1 strain growth inhibition, hits give high values
# Method in brief: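 Test agents were incubated with yeast bearing a defined DNA damage repair or cell cycle control alteration; values are growth inhibition normalised to vehicle-treated cultures.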
# [13] = NCI Yeast Anticancer Drug Screen. Data for the sgs1 strain (AID 173);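 also: 0% = growth of vehicle-only control cultures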; conditions: S. cerevisiae sgs1 mutant, hits give high values
# Method in brief: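 Strain with an altered DNA repair or cell cycle pathway exposed to compound. Growth then measured. Value = inhibition versus vehicle control.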
# [14] = NCI Yeast Anticancer Drug Screen. Data for the mlh1 rad18 strain (AID 175); conditions: S. cerevisiae mlh1 rad18 strain growth inhibition, hits give high values
# Method in brief: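 A repair-deficient yeast strain is exposed to test compound, and growth is scored relative to vehicle-treated controls.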
# [15] = NCI Yeast Anticancer Drug Screen. Data for the rad18 strain (AID 177); conditions: S. cerevisiae rad18 mutant growth inhibition, hits give high values
# Method in brief: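 DNA-repair-defective yeast; compound treatment; growth inhibition scored against vehicle.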
# [16] = NCI Yeast Anticancer Drug Screen. Data for the rad14 strain (AID 159);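 also: 0% = growth of vehicle-treated control cultures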; conditions: S. cerevisiae rad14 strain growth inhibition, hits give high values
# Method in brief: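 DNA repair-defective yeast, compound-exposed; % growth inhibition derived by comparison with vehicle-treated controls.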
# [17] = at 5.0 µM (retest, dose inferred, filed as 0.5)
# [18] = at 50.0 µM (retest, dose inferred, filed as 5.0)
smiles,measurement,setting,value
CCOC(=O)/C(=C\c1cccc(C)c1)C(C)=O,growth inhibition,[1]; at 1.2 µM,-3%
same,growth inhibition,[1]; at 3.7 µM,10%
same,growth inhibition,[1]; at 11.0 µM,67%
same,growth inhibition,[1]; at 33.0 µM,91% (active)
same,growth inhibition,[1]; at 100.0 µM,99% (active)
same,growth inhibition,[2]; at 1.2 µM,-37%
same,growth inhibition,[2]; at 3.7 µM,-15%
same,growth inhibition,[2]; at 11.0 µM,29%
same,growth inhibition,[2]; at 33.0 µM,88% (active)
same,growth inhibition,[2]; at 100.0 µM,98% (active)
same,growth inhibition,[3]; at 1.2 µM,48%
same,growth inhibition,[3]; at 3.7 µM,31%
same,growth inhibition,[3]; at 11.0 µM,60%
same,growth inhibition,[3]; at 33.0 µM,91% (active)
same,growth inhibition,[3]; at 100.0 µM,99% (active)
same,growth inhibition,[4]; at 1.2 µM,-2%
same,growth inhibition,[4]; at 3.7 µM,3%
same,growth inhibition,[4]; at 11.0 µM,58%
same,growth inhibition,[4]; at 33.0 µM,91% (active)
same,growth inhibition,[4]; at 100.0 µM,99% (active)
same,growth inhibition,[5]; at 1.2 µM,-13%
same,growth inhibition,[5]; at 3.7 µM,-8%
same,growth inhibition,[5]; [17],20%
same,growth inhibition,[5]; at 11.0 µM,58%
same,growth inhibition,[5]; at 33.0 µM,89% (active)
same,growth inhibition,[5]; [18],91% (active)
same,growth inhibition,[5]; at 50.0 µM,92.3% (active)
same,growth inhibition,[5]; at 100.0 µM,98% (active)
same,growth inhibition,[6]; at 1.2 µM,0%
same,growth inhibition,[6]; at 3.7 µM,3%
same,growth inhibition,[6]; [17],-5%
same,growth inhibition,[6]; at 11.0 µM,71% (active)
same,growth inhibition,[6]; at 33.0 µM,95% (active)
same,growth inhibition,[6]; [18],96% (active)
same,growth inhibition,[6]; at 50.0 µM,93.5% (active)
same,growth inhibition,[6]; at 100.0 µM,100% (active)
same,growth inhibition,[7]; [17],19%
same,growth inhibition,[7]; [18],94% (active)
same,growth inhibition,[7]; at 50.0 µM,92.5% (active)
same,growth inhibition,[8]; at 1.2 µM,11%
same,growth inhibition,[8]; at 3.7 µM,4%
same,growth inhibition,[8]; at 11.0 µM,55%
same,growth inhibition,[8]; at 33.0 µM,92% (active)
same,growth inhibition,[8]; at 100.0 µM,99% (active)
same,growth inhibition,[9]; [17],5%
same,growth inhibition,[9]; [18],88% (active)
same,growth inhibition,[9]; at 50.0 µM,87.5% (active)
same,growth inhibition,[10]; at 1.2 µM,1%
same,growth inhibition,[10]; at 3.7 µM,14%
same,growth inhibition,[10]; [17],55%
same,growth inhibition,[10]; at 11.0 µM,89% (active)
same,growth inhibition,[10]; at 33.0 µM,97% (active)
same,growth inhibition,[10]; [18],96% (active)
same,growth inhibition,[10]; at 50.0 µM,90.2% (active)
same,growth inhibition,[10]; at 100.0 µM,99% (active)
same,growth inhibition,[11]; at 1.2 µM,20%
same,growth inhibition,[11]; at 3.7 µM,23%
same,growth inhibition,[11]; at 11.0 µM,69%
same,growth inhibition,[11]; at 33.0 µM,92% (active)
same,growth inhibition,[11]; at 100.0 µM,99% (active)
same,growth inhibition,[12]; at 1.2 µM,13%
same,growth inhibition,[12]; at 3.7 µM,18%
same,growth inhibition,[12]; at 11.0 µM,80% (active)
same,growth inhibition,[12]; at 33.0 µM,95% (active)
same,growth inhibition,[12]; at 100.0 µM,98% (active)
same,growth inhibition,[13]; at 1.2 µM,22%
same,growth inhibition,[13]; at 3.7 µM,51%
same,growth inhibition,[13]; at 11.0 µM,84% (active)
same,growth inhibition,[13]; at 33.0 µM,94% (active)
same,growth inhibition,[13]; at 100.0 µM,98% (active)
same,growth inhibition,[14]; [17],15%
same,growth inhibition,[14]; [18],94% (active)
same,growth inhibition,[14]; at 50.0 µM,90.4% (active)
same,growth inhibition,[15]; at 1.2 µM,3%
same,growth inhibition,[15]; at 3.7 µM,12%
same,growth inhibition,[15]; at 11.0 µM,65%
same,growth inhibition,[15]; at 33.0 µM,89% (active)
same,growth inhibition,[15]; at 100.0 µM,98% (active)
Cc1ccc(C)c(C(=N)c2ccccc2Cc2ccccc2)c1,growth inhibition,[1]; at 1.2 µM,-5%
same,growth inhibition,[1]; at 3.7 µM,17%
same,growth inhibition,[1]; at 11.0 µM,70% (active)
same,growth inhibition,[1]; at 33.0 µM,94% (active)
same,growth inhibition,[1]; at 100.0 µM,97% (active)
same,growth inhibition,[2]; at 1.2 µM,-3%
same,growth inhibition,[2]; at 3.7 µM,10%
same,growth inhibition,[2]; at 11.0 µM,35%
same,growth inhibition,[2]; at 33.0 µM,90% (active)
same,growth inhibition,[2]; at 100.0 µM,97% (active)
same,growth inhibition,[3]; at 1.2 µM,-4%
same,growth inhibition,[3]; at 3.7 µM,2%
same,growth inhibition,[3]; at 11.0 µM,31%
same,growth inhibition,[3]; at 33.0 µM,84% (active)
same,growth inhibition,[3]; at 100.0 µM,94% (active)
same,growth inhibition,[4]; at 1.2 µM,-3%
same,growth inhibition,[4]; at 3.7 µM,37%
same,growth inhibition,[4]; at 11.0 µM,75% (active)
same,growth inhibition,[4]; at 33.0 µM,94% (active)
same,growth inhibition,[4]; at 100.0 µM,97% (active)
same,growth inhibition,[5]; at 1.2 µM,-1%
same,growth inhibition,[5]; at 3.7 µM,7%
same,growth inhibition,[5]; [17],60%
same,growth inhibition,[5]; at 11.0 µM,71% (active)
same,growth inhibition,[5]; at 33.0 µM,92% (active)
same,growth inhibition,[5]; [18],96% (active)
same,growth inhibition,[5]; at 50.0 µM,98.4% (active)
same,growth inhibition,[5]; at 100.0 µM,95% (active)
same,growth inhibition,[6]; at 1.2 µM,2%
same,growth inhibition,[6]; at 3.7 µM,12%
same,growth inhibition,[6]; [17],0%
same,growth inhibition,[6]; at 11.0 µM,72% (active)
same,growth inhibition,[6]; at 33.0 µM,95% (active)
same,growth inhibition,[6]; [18],94% (active)
same,growth inhibition,[6]; at 50.0 µM,97.3% (active)
same,growth inhibition,[6]; at 100.0 µM,97% (active)
same,growth inhibition,[16]; at 1.2 µM,0%
same,growth inhibition,[16]; at 3.7 µM,31%
same,growth inhibition,[16]; at 11.0 µM,52%
same,growth inhibition,[16]; at 33.0 µM,93% (active)
same,growth inhibition,[16]; at 100.0 µM,98% (active)
same,growth inhibition,[7]; [17],62%
same,growth inhibition,[7]; [18],94% (active)
same,growth inhibition,[7]; at 50.0 µM,97.5% (active)
same,growth inhibition,[9]; [17],18%
same,growth inhibition,[9]; [18],93% (active)
same,growth inhibition,[9]; at 50.0 µM,93.4% (active)
same,growth inhibition,[10]; at 1.2 µM,7%
same,growth inhibition,[10]; at 3.7 µM,29%
same,growth inhibition,[10]; [17],13%
same,growth inhibition,[10]; at 11.0 µM,77% (active)
same,growth inhibition,[10]; at 33.0 µM,96% (active)
same,growth inhibition,[10]; [18],97% (active)
same,growth inhibition,[10]; at 50.0 µM,97.4% (active)
same,growth inhibition,[10]; at 100.0 µM,95% (active)
same,growth inhibition,[11]; at 1.2 µM,-1%
same,growth inhibition,[11]; at 3.7 µM,42%
same,growth inhibition,[11]; at 11.0 µM,78% (active)
same,growth inhibition,[11]; at 33.0 µM,93% (active)
same,growth inhibition,[11]; at 100.0 µM,97% (active)
same,growth inhibition,[12]; at 1.2 µM,0%
same,growth inhibition,[12]; at 3.7 µM,35%
same,growth inhibition,[12]; at 11.0 µM,80% (active)
same,growth inhibition,[12]; at 33.0 µM,92% (active)
same,growth inhibition,[12]; at 100.0 µM,98% (active)
same,growth inhibition,[13]; at 1.2 µM,8%
same,growth inhibition,[13]; at 3.7 µM,60%
same,growth inhibition,[13]; at 11.0 µM,86% (active)
same,growth inhibition,[13]; at 33.0 µM,95% (active)
same,growth inhibition,[13]; at 100.0 µM,97% (active)
same,growth inhibition,[14]; [17],45%
same,growth inhibition,[14]; [18],94% (active)
same,growth inhibition,[14]; at 50.0 µM,98.2% (active)
same,growth inhibition,[15]; at 1.2 µM,-3%
same,growth inhibition,[15]; at 3.7 µM,20%
same,growth inhibition,[15]; at 11.0 µM,67%
same,growth inhibition,[15]; at 33.0 µM,94% (active)
same,growth inhibition,[15]; at 100.0 µM,96% (active)
